Test results as given in PubChem BioAssay AID1159580 (chemical genetic matrix, 2015).
Where “and” joins values, the source holds several entries; their conditions need not be identical. Equal values may be shown once. Out of some 5,500 compounds screened, about 2,000 (36%) were called active. Inconclusive results (about 18%) are left out. Rule as the data show it: active = normalized growth mostly below about 0.91 (no sharp cut-off); inconclusive = no clear call, values can overlap the other calls; inactive = mostly above about 0.92. Some of the results follow.

Experiment: chemical genetic growth profiling, strain panel (AID 1159580);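 also: tested at 20 µM; growth read once vehicle control cultures reached saturation at 30 °C; 1 = growth at the plate median or of vehicle wells; lower values mean less growth of the strain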
Details: S. cerevisiae deletion strains, growth OD

Measured: normalized growth

CC[C@H]1OC(=O)[C@H](C)[C@@H](O[C@H]2C[C@@](C)(OC)[C@@H](O)[C@H](C)O2)[C@H](C)[C@@H](O[C@@H]2O[C@H](C)C[C@H](N(C)C)[C@H]2O)[C@](C)(O)C[C@@H](C)[C@@H]2N[C@@H](COCCOC)O[C@H]([C@H]2C)[C@]1(C)O
inactive: locus YAL021C, strain ccr4, active compounds read low 0.991 | locus YAL026C, strain drs2, active compounds read low 0.993 | locus YAL030W, strain snc1, active compounds read low 0.999 | locus YBL061C, strain skt5, active compounds read low 0.982 | locus YBR009C, strain hhf1, active compounds read low 0.995 | locus YBR021W, strain FUR4, active compounds read low 1.01 | locus YBR023C, strain chs3, active compounds read low 0.993 | locus YBR171W, strain sec66, active compounds read low 0.977 | locus YBR229C, strain ROT2, active compounds read low 1.01 | locus YBR231C, strain swc5, active compounds read low 0.992 | locus YBR279W, strain paf1, active compounds read low 0.998 | locus YCL011C, strain gbp2, active compounds read low 0.99 | locus YCL016C, strain dcc1, active compounds read low 0.985 | locus YCL029C, strain bik1, active compounds read low 1.01 | locus YCL061C, strain MRC1, active compounds read low 0.982 | locus YCL069W, strain vba3, active compounds read low 0.988 | locus YCR088W, strain abp1, active compounds read low 0.999 | locus YDL005C, strain med2, active compounds read low 0.978 | locus YDL035C, strain GPR1, active compounds read low 1.01 | locus YDL040C, strain nat1, active compounds read low 0.996 | locus YDL074C, strain BRE1, active compounds read low 1.01 | locus YDL101C, strain DUN1, active compounds read low 1.05 | locus YDL185W, strain tfp1, active compounds read low 1 | locus YDL192W, strain arf1, active compounds read low 1.01 | locus YDR001C, strain nth1, active compounds read low 0.995 | locus YDR069C, strain doa4, active compounds read low 0.995 | locus YDR101C, strain arx1, active compounds read low 0.984 | locus YDR137W, strain rgp1, active compounds read low 1 | locus YDR159W, strain sac3, active compounds read low 0.985 | locus YDR162C, strain NBP2, active compounds read low 1 | locus YDR195W, strain ref2 0.966 | locus YDR297W, strain sur2, active compounds read low 1 | locus YDR318W, strain mcm21, active compounds read low 1.01 | locus YDR334W, strain swr1, active compounds read low 0.986 | locus YDR335W, strain msn5, active compounds read low 0.998 | locus YDR388W, active compounds read low 1.01 | locus YDR392W, strain spt3, active compounds read low 0.989 | locus YDR502C, strain sam2, active compounds read low 0.997 | locus YEL003W, strain gim4, active compounds read low 1 | locus YEL037C, strain rad23, active compounds read low 0.997 | locus YEL061C, strain CIN8 (second series), active compounds read low 0.998 | locus YEL061C, strain CIN8, active compounds read low 1.01 | locus YER015W, strain faa2, active compounds read low 1 | locus YER016W, strain bim1, active compounds read low 0.987 | locus YER110C, active compounds read low 1.01 | locus YER111C, strain swi4, active compounds read low 0.991 | locus YER155C, strain BEM2 (second series), active compounds read low 0.999 | locus YER155C, strain BEM2, active compounds read low 1.01 | locus YER167W, strain BCK2, active compounds read low 1 | locus YFR010W, strain ubp6, active compounds read low 0.988 | locus YGL078C, strain dbp3, active compounds read low 1.01 | locus YGL167C, strain pmr1, active compounds read low 0.991 | locus YGL173C, strain kem1, active compounds read low 0.984 | locus YGL227W, strain vid30, active compounds read low 0.99 | locus YGL240W, strain doc1, active compounds read low 0.989 | locus YGL248W, strain PDE1, active compounds read low 1.02 | locus YGL253W, strain hxk2, active compounds read low 0.998 | locus YGR135W, strain pre9, active compounds read low 1.04 | locus YGR252W, strain gcn5, active compounds read low 0.991 | locus YHR013C, strain ard1, active compounds read low 0.952 | locus YHR027C, strain rpn1, active compounds read low 0.983 | locus YHR030C, strain SLT2, active compounds read low 1 and 1.04 | locus YHR079C, strain IRE1 (second series), active compounds read low 1.01 | locus YHR079C, strain IRE1, active compounds read low 1.03 | locus YHR094C, strain hxt1, active compounds read low 1.01 | locus YHR129C, strain ARP1, active compounds read low 1.01 | locus YHR142W, strain chs7, active compounds read low 0.997 | locus YHR200W, strain rpn10, active compounds read low 1.01 | locus YIL066C, strain RNR3, active compounds read low 1.01 | locus YIL073C, strain SPO22, active compounds read low 1.06 | locus YIL125W, strain kgd1, active compounds read low 1 | locus YIR030C, strain dcg1, active compounds read low 1.02 | locus YJL092W, strain hpr5, active compounds read low 0.991 | locus YJL095W, strain BCK1 (second series), active compounds read low 0.982 | locus YJL095W, strain BCK1, active compounds read low 1.06 and 1 | locus YJL115W, strain asf1, active compounds read low 0.995 | locus YJL129C, strain trk1, active compounds read low 1.01 | locus YJL134W, strain LCB3, active compounds read low 1.01 | locus YJL154C, strain vps35, active compounds read low 0.993 | locus YJL164C, strain tpk1, active compounds read low 1 | locus YJL166W, strain qcr8, active compounds read low 0.993 | locus YJL168C, strain set2, active compounds read low 1 | locus YJL187C, strain SWE1 (second series), active compounds read low 1.05 | locus YJL187C, strain SWE1, active compounds read low 0.991 | locus YJR043C, strain POL32, active compounds read low 0.989 | locus YJR066W, strain TOR1, active compounds read low 0.982
